Shown are actives, neighbours in structure and some others; about 3.2% of the full set was active somewhere.
MsrA act – bovine methionine sulfoxide reductase A activation | purified bovine MsrA, absorbance read-out | activation, % at 10.6 µM | 360,000 tested, 0.3% active | AID 602163; in the data active = activation above about 7.5%;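 note: 0% = vehicle and 100% = reference activator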
MsrA inh – inhibitors of bovine MsrA; purified bovine MsrA, absorbance read-out; inhibition, % at 15.5 µM; 360,000 tested, 0.75% active;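 note: 0% = vehicle wells with enzyme and 100% = reference inhibitor wells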
rCAG binder – binds r(CAG) RNA repeats | 370,000 tested, 1.3% active | inhibition, % at 3 µM | r(CAG) RNA repeat, TO-PRO-1 dye displacement fluorescence;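 active = inhibition above the plate cutoff, the mean of all test compounds on that plate plus 3 SD, cut at about 35% in these data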;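 note: 0% = DMSO alone and 100% = 100 µM mitoxantrone as full dye displacement; higher means more dye released from RNA so lower well fluorescence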
Pemphigus Ab inh – blocks pemphigus antibody binding to human desmoglein-3 | P32926 | DSG3-coupled beads, scFv-anti-DSG3-GFP binding, flow cytometry; active compounds read low | binding (percent of control), % at 10 µM | 310,000 tested, 0.48% active | AID 588358;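 active = binding more than 3 SD below its plate's average and above zero; inconclusive = below that plate limit but binding exactly zero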;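 note: hits lower antibody fragment binding to DSG3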
Target sequence (P32926 whole entry, looked up, the tested form may be a part): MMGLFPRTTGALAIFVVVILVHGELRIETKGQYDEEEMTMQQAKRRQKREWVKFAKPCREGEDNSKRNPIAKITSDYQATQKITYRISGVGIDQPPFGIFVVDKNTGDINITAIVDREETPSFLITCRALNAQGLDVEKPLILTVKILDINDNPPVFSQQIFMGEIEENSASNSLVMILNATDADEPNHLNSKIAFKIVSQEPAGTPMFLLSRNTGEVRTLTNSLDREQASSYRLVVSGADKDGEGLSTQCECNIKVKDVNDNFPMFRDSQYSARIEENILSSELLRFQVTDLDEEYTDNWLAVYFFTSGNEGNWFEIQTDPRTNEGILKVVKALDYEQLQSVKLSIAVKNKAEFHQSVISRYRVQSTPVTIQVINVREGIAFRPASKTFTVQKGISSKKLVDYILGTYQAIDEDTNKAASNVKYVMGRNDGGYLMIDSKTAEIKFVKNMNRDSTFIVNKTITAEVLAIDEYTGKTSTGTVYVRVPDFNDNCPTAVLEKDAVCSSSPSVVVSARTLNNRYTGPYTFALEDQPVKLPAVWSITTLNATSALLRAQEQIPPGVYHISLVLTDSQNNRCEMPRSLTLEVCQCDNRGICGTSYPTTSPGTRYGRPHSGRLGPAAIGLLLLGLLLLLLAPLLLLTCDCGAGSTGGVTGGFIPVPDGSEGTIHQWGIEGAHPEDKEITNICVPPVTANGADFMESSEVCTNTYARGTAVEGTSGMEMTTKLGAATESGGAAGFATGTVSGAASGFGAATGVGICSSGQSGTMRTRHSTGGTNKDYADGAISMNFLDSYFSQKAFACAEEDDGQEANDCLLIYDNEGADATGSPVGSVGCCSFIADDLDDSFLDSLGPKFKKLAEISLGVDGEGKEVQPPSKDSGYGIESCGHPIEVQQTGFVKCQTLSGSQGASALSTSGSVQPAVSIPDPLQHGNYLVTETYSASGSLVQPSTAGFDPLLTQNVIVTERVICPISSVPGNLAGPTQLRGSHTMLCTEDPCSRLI
NadD inh – NadD (S. aureus) enzyme inhibition | AID 602399 | 360,000 tested, 0.78% active | purified NadD enzyme, colorimetric absorbance read-out | inhibition, % at 20 µM; in the data active = inhibition above about 26%
DAGLB inhibitor – blocks human DAGLB lipase activity. inhibition, % at 5.17 µM. 340,000 tested, 0.059% active. HEK293T DAGLB membrane lysate, EnzChek fluorogenic substrate. Q8NCG7; in the data active = inhibition above about 34%;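 note: 0% = enzyme with vehicle and 100% = wells lacking enzyme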
MsrA conf – bovine MsrA inhibition, confirmed; purified bovine MsrA, absorbance read-out; shares compounds with MsrA inh; inhibition, % at 15.5 µM; 2,300 tested, 41% active;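 note: coupled to thioredoxin reductase with NADPH and selenocystamine and DMSO as substrate; 0% = vehicle only and 100% = full effect of reference inhibitor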
Active calls of the source: *. Cut-off read from the data, not from the text of the source, unless noted: active = inhibition above about 4.5%; inactive = the rest.

How did O=S1(=O)N=C(N/N=C/c2cccs2)c2ccccc21 do in these assays?
MsrA act: -2; MsrA inh: 5.8*; rCAG binder: 2; Pemphigus Ab inh: 111; NadD inh: 6; DAGLB inhibitor: 2; MsrA conf: 4.8*

Results for Cc1ccc(C)c(S(=O)(=O)N/N=C/c2ccc(N(C)C)cc2)c1 ?
MsrA act: -1; MsrA inh: 5.4*; rCAG binder: 7; Pemphigus Ab inh: 79; NadD inh: 0; DAGLB inhibitor: -2; MsrA conf: 2

What do the screens show for `COCCNC(=O)c1cc2c(c(-c3cccc(C#CC(C)(C)O)c3)n1)[C@@H](CCO)N(S(=O)C(C)(C)C)C2` (stereo partly specified)?
MsrA act: -2; MsrA inh: 1; rCAG binder: 7; NadD inh: -4

Results for O=C(O)c1cc(-c2ccc(/C=N/N3C(=O)C4C5C=CC(CC5)C4C3=O)o2)ccc1Cl (stereo unspecified) ?
MsrA act: -4; MsrA inh: 7.4*; rCAG binder: 3; Pemphigus Ab inh: 104; NadD inh: 1; DAGLB inhibitor: 2; MsrA conf: 5.8*

Results for COc1ccc(COc2cc(-c3cccc(OC)c3)nc3ccc(NC(=O)c4ccc(N(C)C)cc4)cc23)cc1 ?
MsrA act: -2; Pemphigus Ab inh: 96; NadD inh: 27; DAGLB inhibitor: 2

How did COc1ccc(NC(=O)/C=C/c2ccco2)cn1 do in these assays?
MsrA act: -6; MsrA inh: 4.9*; rCAG binder: 6; Pemphigus Ab inh: 114; NadD inh: -2; DAGLB inhibitor: 0; MsrA conf: 2

What do the screens show for `O=C(Nc1cccc(Cl)c1)c1ccc2sc([C@H]3C[C@H](O)[C@@H](CO)O3)nc2c1`?
MsrA act: -9; MsrA inh: -1; rCAG binder: 5; NadD inh: -2

Results for COc1ccc(Nc2cc3n(c(=O)n2)CCc2cc(OC)c(OC)cc2-3)cc1 ?
MsrA act: 1; MsrA inh: 5.5*; rCAG binder: 6; Pemphigus Ab inh: 100; NadD inh: 2; DAGLB inhibitor: -2; MsrA conf: 4

What do the screens show for `COc1cccc(N2CC(C(=O)Nc3nnc(SCCN4CCOCC4)s3)CC2=O)c1` (stereo unspecified)?
MsrA act: -1; MsrA inh: 0; rCAG binder: 2; Pemphigus Ab inh: 108; NadD inh: 4; DAGLB inhibitor: 1

How did CCc1ccc(S(=O)(=O)/N=C2\C=C(Nc3ccc(C(=O)O)cc3)C(=O)c3ccccc32)cc1 do in these assays?
MsrA act: -7; MsrA inh: 64*; rCAG binder: 89*; Pemphigus Ab inh: 99; NadD inh: -1; DAGLB inhibitor: 11; MsrA conf: 69*

Results for COc1ccc(-c2oc3ccc(-c4ccc5c(c4)OCO5)cc3c2C#CC2(O)CCCCC2)cc1 ?
MsrA act: -4; MsrA inh: 5.2*; rCAG binder: 13; Pemphigus Ab inh: 92; NadD inh: 11; DAGLB inhibitor: -9; MsrA conf: 3

What do the screens show for `Cc1cccc2cc(C#N)c(SCC(=O)N3CC(=O)Nc4ccccc43)nc12`?
MsrA act: -6; MsrA inh: 0; rCAG binder: 13; Pemphigus Ab inh: 101; NadD inh: 23; DAGLB inhibitor: 5

Results for CCOc1cc(S(=O)(=O)NCc2ccco2)c(OCC)cc1-n1cnnn1 ?
MsrA act: -3; MsrA inh: 7.7*; rCAG binder: -5; Pemphigus Ab inh: 93; NadD inh: 1; DAGLB inhibitor: 0; MsrA conf: 3

How did CC1=C(C(=O)N2CCCCCC2)CC(CC(=O)NC2CCCCC2)C(=O)N1Cc1ccc(C(C)(C)C)cc1 (stereo unspecified) do in these assays?
MsrA act: -1; MsrA inh: 1; rCAG binder: 4; NadD inh: -8

What do the screens show for `COc1ccc(S(=O)(=O)Nc2ccc3c(c2)C(=O)N([C@H](C)CO)C[C@H](C)[C@@H](CN(C)Cc2ccncc2)OCCCC[C@@H](C)O3)cc1`?
MsrA act: 0; MsrA inh: -1; rCAG binder: 4; Pemphigus Ab inh: 117; NadD inh: -2; DAGLB inhibitor: 2

How did C=CCN(CC=C)C(=S)NC(=O)/C=C/c1ccc(OC)cc1 do in these assays?
MsrA act: -9; MsrA inh: 4.8*; rCAG binder: 6; Pemphigus Ab inh: 102; NadD inh: -3; DAGLB inhibitor: -7; MsrA conf: 2

How did O=c1[nH]c(=S)[nH]cc1S(=O)(=O)c1cccc(Cl)c1 do in these assays?
MsrA act: 3; MsrA inh: 5.8*; rCAG binder: 0; Pemphigus Ab inh: 112; NadD inh: 2; DAGLB inhibitor: 3; MsrA conf: 3

How did COc1ccc2nc(/C(C#N)=C\c3ccc(C(=O)O)cc3)[nH]c2c1 do in these assays?
MsrA act: -2; MsrA inh: 1; rCAG binder: 8; Pemphigus Ab inh: 111; NadD inh: 2; DAGLB inhibitor: -3

How did O=[N+]([O-])c1ccc(Oc2cccc3cccnc23)c([N+](=O)[O-])c1 do in these assays?
MsrA act: -11; MsrA inh: 7.3*; rCAG binder: 4; Pemphigus Ab inh: 103; NadD inh: -1; DAGLB inhibitor: 0; MsrA conf: 4

Results for COc1ccc(/C=C/C(=O)NC(=S)Nc2ccc(S(=O)(=O)Nc3cc(C)on3)cc2)cc1 ?
MsrA act: -6; MsrA inh: 5.0*; rCAG binder: 24; Pemphigus Ab inh: 104; NadD inh: 13; DAGLB inhibitor: 7; MsrA conf: 5.7*

Results for COc1ccc(/C=N/NC(=O)c2ccc3nc[nH]c3c2)c(OC)c1OC ?
MsrA act: -14; MsrA inh: 5.1*; rCAG binder: -2; Pemphigus Ab inh: 87; NadD inh: -1; MsrA conf: 2

Results for CCCn1c(O)c(N=NC(=O)c2ccco2)c2ccccc21 ?
MsrA act: -1; MsrA inh: 4.7*; rCAG binder: -2; Pemphigus Ab inh: 88; NadD inh: 19; DAGLB inhibitor: 2; MsrA conf: 5.3*

How did COc1cccc(C#CC2=CC(=O)C[C@H](c3ccc(F)cc3)C2)c1 do in these assays?
MsrA act: -2; MsrA inh: 1; rCAG binder: 12; Pemphigus Ab inh: 110; NadD inh: 2; DAGLB inhibitor: -23

Results for O=[N+]([O-])c1ccc2c(c1)CCCO[C@]21O[C@H](CCO)C[C@H](O)[C@H]1O ?
MsrA inh: -1; rCAG binder: 4

Results for O=S1(=O)CC(N2CCN(Cc3ccccc3F)CC2)CN1Cc1cn(Cc2cccc(Cl)c2)nn1 (stereo unspecified) ?
MsrA act: -6; MsrA inh: 1; rCAG binder: 0; NadD inh: -2

How did COC(=O)COc1ccc2oc(=O)cc(-c3cc4cccc(OC)c4o3)c2c1 do in these assays?
MsrA act: -5; MsrA inh: 7.4*; rCAG binder: 10; Pemphigus Ab inh: 95; NadD inh: -8; DAGLB inhibitor: -1; MsrA conf: 15*

How did Cc1cc2c(c(=O)o1)[C@@]1(C(=O)Nc3ccccc31)C1=C(CCCC1=O)O2 do in these assays?
MsrA inh: 0; rCAG binder: 1

Results for CCCc1nc2ccccc2c(C(=O)OCC(=O)NC2CC2)c1CC ?
MsrA act: -3; MsrA inh: -1; rCAG binder: -1; Pemphigus Ab inh: 105; NadD inh: -8; DAGLB inhibitor: -2

High-throughput results (PubChem)
